Only some compounds are listed: those with a hit (about 19% of all), similar ones and a draw of the others.
HT1080NT lethal = kills 2HG-producing HT-1080-NT fibrosarcoma cells; AID 686970; 360,000 compounds, 1.6% hits; Potency, µM (doses to about 46.1 µM), for inactives: top-dose activity, negative = less viability, hits mostly cytotoxic; HT-1080-NT fibrosarcoma viability, CellTiter-Glo ATP luminescence, 48 h;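 also: NT is the 2HG producing partner of a matched IDH1 knockdown line; 0% = DMSO-treated cells and -100% = media-only wells without cells; nearly all actives have a fitted effect of over 55% in size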
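HT-1080-NT; 750 cells/well; 5% FBS RPMI; 48 h compound, 37 degrees C; CellTiter-Glo luminescence; curve fitting and curve-class assignment.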
HT1080 IDH1KD tx = HT-1080 IDH1 knockdown cell toxicity (counter line); AID 686971; 360,000 compounds, 2% hits; HT-1080 IDH1 knockdown viability, ATP luminescence, 48 h; Potency, µM (highest dose often 46.1 µM), for inactives: at the highest dose activity, negative = toxicity, usual class: cytotoxic;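 also: 0% = DMSO wells and -100% = cell-free medium wells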
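Viability of IDH1-knockdown HT-1080 fibrosarcoma cells was assessed by CellTiter-Glo after 48 h at 37 °C with titrated compound; concentration-effect curves were classified by fit quality and response size.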
KB-V1 cytotox = KB-V1 MDR subline cytotoxicity; 400,000 compounds, 3.4% hits; KB-V1 MDR cells viability, CellTiter-Glo, 72 h; AID 1347076; Potency, µM (series often up to 46.1 µM), hits mostly cytotoxic; also: nearly all actives have a fitted effect of over 60% in size
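Drug-selected KB-V1 cells, grown in DMEM lacking phenol red with 10% FBS, receive compound titrations; after three days at 37 degrees C, surviving cell ATP is quantified by CellTiter-Glo luminescence and responses normalized and curve-fitted.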
DT40 TDP1 CPT = growth inhibition of DT40 Tdp1-/-;hTDP1 cells with camptothecin (screen for TDP1 inhibitors); chicken DT40 Tdp1-/-;hTDP1 cells + 20 nM CPT, ATP luminescence, 48 h; Potency, µM (doses to about 46.2 µM), for inactives: at the top dose activity change, negative = growth inhibition, hits mostly inhibitors; 420,000 compounds, 12% hits; also: nearly all actives have a fitted effect of over 55% in size
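Chicken DT40 Tdp1-/- cells complemented with human TDP1, 400 cells/well, exposed to compounds plus 20 nM camptothecin for at least 48 h at 37 C; viability read as ATP content by CellTiter-Glo luminescence.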
KB-3-1 cytotox = kills parental KB-3-1 adenocarcinoma cells; 400,000 compounds, 1.4% hits; KB-3-1 viability, CellTiter-Glo ATP luminescence, 72 h; Potency, µM (doses to about 46.1 µM), usual class: cytotoxic; also: nearly all actives have a fitted effect of over 60% in size
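Viability of parental KB-3-1 cells, measured by CellTiter-Glo luminescence, followed a 72 h incubation at 37 °C with pinned compounds in phenol-red-free DMEM containing 10% FBS.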
DT40 TDP1 no CPT = qHTS for Inhibitors of human tyrosyl-DNA phosphodiesterase 1 (TDP1): qHTS in cells in absence of CPT. 420,000 compounds, 15% hits. DT40 Tdp1-/- hTDP1 cells, no CPT, ATP luminescence, 48 h. Potency, µM (doses to about 46.2 µM), inactives show at the top dose activity change, negative = growth inhibition, most hits filed as inhibitors. AID 686978, 2013; also: nearly all actives have a fitted effect of over 55% in size
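Compound effects on proliferation are scored in DT40 Tdp1-/-;hTDP1 cells in the absence of CPT. ATP levels (CellTiter-Glo luminescence) are recorded after a ≥48 hr, 37 °C incubation.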
* marks the source's active call; other numbers are inactive results; i = inactive; ? = inconclusive; nt = no result given; [ ] = dose if it differs, or a comment. Calls follow the shape of the dose curve; as a rule, active = well fitted curve in the direction sought with a large enough effect; inconclusive = small, poorly fitted or top-dose-only effect, or another doubt; inactive = no such curve, though single readings can be large; an effect the other way counts as inactive or inconclusive. Unless noted, % is scaled to controls: 0 for no effect and ±100 for the full control effect; potency is read from the fitted curve at half-maximal effect.

SMILES	HT1080NT lethal	HT1080 IDH1KD tx	KB-V1 cytotox	DT40 TDP1 CPT	KB-3-1 cytotox	DT40 TDP1 no CPT
Cc1cc(C)c(NC(=O)CN2C(=O)NC3(CCCc4ccccc43)C2=O)c(Cl)c1 (centres undefined)	-1%	-3%	i	?	i	18µM*
COc1ccc(C2C(=O)N(C3CCCCC3)CC(=O)N2CCc2ccc(OC)c(OC)c2)cc1 (centres undefined)	nt	nt	nt	-28%	nt	?
CN(C)C(=O)c1ccc(Nc2nc(-c3cccs3)nc3ccccc23)cc1	?	?	i	10µM*	i	7.3µM*
COc1ccc(NC(=O)c2oc3ccccc3c2NC(=O)c2cc3ccccc3o2)c(OC)c1	nt	nt	?	17%	i	-19%
CCn1c2ccccc2c2cc(NC(=O)c3ccc([N+](=O)[O-])cc3)ccc21	-11%	-17%	i	-5%	?	?
CCOc1ccc(-c2nc(N)ncc2Oc2cccc(OC)c2)c(O)c1	-25%	?	?	?	?	18µM*
O=C(c1cc2n(n1)C(C(F)(F)F)CC(c1ccco1)N2)N1CCN(c2ccccn2)CC1 (centres undefined)	-1%	-4%	i	?	i	26µM*
O=C(NCC1(c2ccccc2)CCCC1)c1ccc(Br)cc1	16%	8%	i	?	i	?
N#Cc1cccc(NC(=O)N2CC3(CCN(C(=O)c4cccc(F)c4)CC3)C2)c1	nt	nt	nt	-7%	nt	-28%
O=C(Nc1cccnc1)c1cnn2c(C(F)F)cc(C3CC3)nc12	-14%	-10%	i	15µM*	i	5.2µM*
COc1ccc(N2CC(NC(=O)c3cc4ccccc4o3)CC2=O)cc1OC (centres undefined)	nt	nt	i	?	i	?
CCOc1ccc(C(NC(=O)CC)c2c(O)ccc3ccccc23)cc1 (centres undefined)	?	?	i	-82%	?	?
COc1cc(/C=N/OCC(=O)NC2CCCCC2C)ccc1OCc1ccc(Cl)cc1 (centres undefined)	-21%	?	8.2µM*	18µM*	?	18µM*
CCn1c(C)cc(C(=O)COC(=O)c2cccnc2SC)c1C	5%	-1%	nt	16µM*	nt	?
CCn1cc(C(=O)NCc2ccco2)c(=O)c2ccc(C)nc21	20%	26%	i	-30%	i	?
O=C(NCc1ccccc1)C(c1ccccc1F)N(C(=O)c1csnn1)C1CCCC1 (centres undefined)	3%	-14%	i	-2%	i	-26%
Cc1nnc(C)n1/N=C/c1ccccn1	11%	12%	i	-1%	i	1%
COc1ccc(NS(=O)(=O)c2ccc3c(c2)NC(=O)CCS3)c(OC)c1	nt	nt	i	nt	i	nt
Cc1cc2n(n1)C(c1ccccc1)CC(c1ccc(Br)cc1)=N2 (centres undefined)	-1%	-4%	i	16µM*	i	?
Cc1cc(=O)n2nc(N(C)CC(=O)NCc3ccccc3C)sc2n1	nt	nt	i	-29%	i	-5%
O=C(CN1C(=O)NC2(CCCc3ccccc32)C1=O)Nc1cccc(S(=O)(=O)N2CCCCC2)c1 (centres undefined)	-14%	-15%	?	?	i	16µM*
COc1ccc2oc(C(=O)NCc3cc(OC)c(OC)cc3OC)c(C)c2c1	-24%	-20%	?	23µM*	i	16µM*
CCN(C(=O)Cn1cc(S(=O)(=O)Cc2ccccc2Cl)c2ccccc21)c1ccccc1	nt	nt	?	16µM*	i	23µM*
CC(C)c1ccc(-c2cc(C(=O)N3CCOCC3)c3cc(Br)ccc3n2)cc1	-2%	-5%	?	?	?	?
O=C1c2ccccc2NC(c2ccc(Cl)cc2Cl)N1Cc1ccccc1 (centres undefined)	?	?	i	23µM*	i	?
SMILES	HT1080NT lethal	HT1080 IDH1KD tx	KB-V1 cytotox	DT40 TDP1 CPT	KB-3-1 cytotox	DT40 TDP1 no CPT
O=C1CN(C(=O)CSc2nc3cc(Cl)ccc3c(=O)n2Cc2ccccc2)c2ccccc2N1	-8%	-10%	i	?	i	?
CC(Sc1nncs1)C(=O)Nc1ccc2c(c1)OCCO2 (centres undefined)	19%	8%	i	-1%	i	-3%
Cc1ccc(-c2nn(CCC(=O)O)cc2/C=C\C(=O)c2ccc(Br)cc2)cc1	-16%	?	i	12µM*	?	?
CCOC(=O)c1cc(S(=O)(=O)N2CCN(c3cc(Cl)ccc3C)CC2)[nH]n1	nt	nt	i	12µM*	i	?
O=C(CSCc1ccccc1)N1CCN(c2cccc(C(F)(F)F)c2)CC1	-14%	-21%	i	?	i	?
OC(c1ccc2c(c1)OCO2)c1ncc(-c2cccc(C(F)(F)F)c2)[nH]1 (centres undefined)	-23%	-15%	i	-35%	i	8.2µM*
Cc1ccc(CN2CCN(/N=C\C(Br)=C\c3ccccc3)CC2)cc1	?	?	?	2.6µM*	i	8.2µM*
Cc1ccc(S(=O)(=O)c2nnn3c2nc(NC(C)C)c2sccc23)cc1	nt	nt	i	-11%	i	-19%
COc1ccc(Oc2ncc3nc(-c4cn(C)c5ccccc45)c(=O)n(C)c3n2)cc1	nt	nt	nt	-10%	nt	-9%
COCCNC(=O)C1(C)CCCN(C(=O)c2ccc(OC)cc2OC)C1 (centres undefined)	1%	18%	i	-11%	i	-9%
Cc1cc(Cl)ccc1NC(=S)NCc1ccccc1Cl	-7%	-22%	i	?	i	26µM*
COc1ccc(NC(=O)c2oc3ccccc3c2NC(=O)c2ccco2)c(OC)c1	?	6%	i	6.3µM*	i	?
COc1ccccc1C(=O)Nc1ncc2c(n1)CC(c1ccco1)CC2=O (centres undefined)	-3%	1%	i	?	i	?
CCOC(=O)Cc1ccc(NC(=O)N(C(C)C)C2CCN(C(C)=O)CC2)cc1	nt	nt	i	1%	i	-2%
Brc1cccc(-c2nc3c4ccccc4ccn3c2Cc2ccccc2)c1	-20%	-16%	i	21µM*	i	?
COc1cc(=O)n2c(c1C(=O)N(C)Cc1nonc1C)CCN(C(=O)c1cccc(C)c1C)CC2	nt	nt	nt	5%	nt	-7%
